Test results as given in PubChem BioAssay AID686978 (National Center for Advancing Translational Sciences (NCATS), 2013).
“And” between values parts separate entries of the source, which are not always exact repeats. Equal values may be shown once. The whole screen tested about 420,000 compounds, of which about 64,000 (15%) were called active. Roughly 27% stayed inconclusive and do not appear here. Calls follow the shape of the dose curve; as a rule, active = well fitted inhibition curve with a large enough effect; inconclusive = small, poorly fitted or top-dose-only effect; inactive = flat fitted curve, though single readings scatter. Only a sample is shown.

Experiment: qHTS for Inhibitors of human tyrosyl-DNA phosphodiesterase 1 (TDP1): qHTS in cells in absence of CPT; also: nearly all actives have a fitted effect of over 55% in size
Conditions: DT40 Tdp1-/- hTDP1 cells, no CPT, ATP luminescence, 48 h; activity change, negative = growth inhibition: at 46.2 µM (top of the series)
Outline: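 Chicken DT40 Tdp1-/- cells complemented with human TDP1, screened without camptothecin (DMSO vehicle only), 400 cells/well. Compounds pin-transferred, cells incubated at 37 °C for at least 48 hr. Growth read as ATP-dependent luminescence (CellTiter-Glo, 30 min at RT).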
% is scaled to controls: 0 for no effect and ±100 for the full control effect; potency is read from the fitted curve at half-maximal effect.

Structure (SMILES) | activity change, negative = growth inhibition | Potency
CC(C)(CNC(=O)CNC(=O)C1CCCCC1)N1CCOCC1 | -16.2% (inactive) | –
Clc1cccc[n+]1CCCC[n+]1ccccc1Cl | – | inactive
COc1ccc(NC(=O)NN2CCN(C)CC2)c(OC)c1 | 22.4% (inactive) | –
COc1cc(OC)c2c(c1)OC(=O)CC2c1cc(OC)c(OC)c(OC)c1 (stereo not drawn) | 4.96% (inactive) | –
Cc1cccc([C@@H]2[C@@H]3C(=O)N(C)C(=O)[C@@H]3[C@@H]3C(=O)Nc4ccccc4C(=O)N23)c1 | -7.16% (inactive) | –
COC1=CC(=O)OC(c2ccc(OC)cc2)C1 (stereo not drawn) | 2.03% (inactive) | –
Cn1cc(C(=O)c2ccc(Cl)cc2Cl)cc1C(=O)NN | -21.6% (inactive) | –
CC(C)(C)c1ccc(C(=O)NCc2ccco2)cc1 | -25.6% (inactive) | –
COc1ccccc1-c1nnc(SCC(=O)Nc2ccccc2)o1 | -5.16% (inactive) | –
Brc1cccc(-c2nnc3n2CCC3)c1 | -3.77% (inactive) | –
CCOC(=O)N1CCC(NC(=O)CCc2ccccc2)CC1 | -5.47% (inactive) | –
O=C(NCCCN1CCOCC1)C1CCCN(S(=O)(=O)N2CCCCC2)C1 (stereo not drawn) | 32.6% (inactive) | –
COc1cccc(N2CCN(C3CC(=O)N(c4ccc(Cl)cc4)C3=O)CC2)c1 (stereo not drawn) | -9.93% (inactive) | –
CCOC(=O)c1ccccc1NC(=O)CSc1nc2ccccc2c(=O)[nH]1 | -14% (inactive) | –
O=C(Nc1cccnc1)c1noc2c1CCCCC2 | -19.8% (inactive) | –
C=CCn1nc(-c2ccccc2)c2c(C)onc2c1=O | 4.95% (inactive) | –
O=C(Nc1ccc(N2CCOCC2)cc1)c1ccc2c(c1)OCO2 | -28.4% (inactive) | –
COc1ccc2oc(=N)c(C(=O)Nc3ccc(Br)cc3)cc2c1 | – | inactive
O=C(OCc1ccc([N+](=O)[O-])cc1)c1ccccn1 | -0.96% (inactive) | –
CNC(=O)c1ccsc1NC(=O)c1ccc(S(=O)(=O)N2CCOCC2)cc1 | – | 23.1 µM (active)
CC(C)CC1C(=O)N(Cc2cn(Cc3ccco3)nn2)CCS(=O)(=O)N1Cc1ccc(-c2ccc(Cl)c(Cl)c2)cc1 (stereo not drawn) | – | 20.6 µM (active)
O=C(Nc1cc(=O)[nH]c2ncnn12)c1ccccc1Cl | -5.75% (inactive) | –
CN(C)c1nc(N)nc(CSc2ccccn2)n1 | 0.12% (inactive) | –

Structure (SMILES) | activity change, negative = growth inhibition | Potency
CCOc1cc(-c2cc(-c3ccc(NC(C)=O)cc3)nc(N)c2C#N)ccc1O | – | 20.6 µM (active)
Cc1nn(Cc2ccc(F)cc2)c(C)c1NC(=O)c1noc2c1CCc1ccccc1-2 | – | 18.4 µM (active) and 16.4 µM (active)
O=C(C(=O)N1CCOc2ccc(CN3CCN(Cc4ccccn4)CC3)cc2C1)c1ccccc1 | -22.4% (inactive) | –
CCOc1ncccc1C(=O)NNC(=O)c1cccc(S(=O)(=O)Nc2ccccc2OC)c1 | -18.9% (inactive) | –
COc1ccccc1-c1nc(N2CCN(C)CC2)c2ccccc2n1 | 7.74% (inactive) | –
O=C(CN1C(=O)c2ccccc2S1(=O)=O)N1CCc2ccccc21 | -1.33% (inactive) | –
O=C(CN1C(=O)COc2ccc(Cl)cc21)N1CCOCC1 | 7.52% (inactive) | –
Cc1ccc(F)c(NC(=O)CCOc2ccccc2C)c1 | -6.79% (inactive) | –
Cc1ccccc1NC(=O)C(C)c1ccc(-c2ccccc2)c(F)c1 (stereo not drawn) | – | 16.4 µM (active)
CCc1cccc(NC(=O)CCC(=O)O)c1 | -3.95% (inactive) | –
CC(=O)NC(NC(=S)Nc1c(C)n(C)n(-c2ccccc2)c1=O)C(Cl)(Cl)Cl (stereo not drawn) | 6.77% (inactive) | –
Cc1nnc(-c2ccc(Oc3ccc(C)c(C)c3)c([N+](=O)[O-])c2)o1 | – | 9.2 µM (active)
COc1ccc(OC)c(NC(=O)CN2CCCN(Cc3cc(C)ccc3C)S2(=O)=O)c1 | – | 18.4 µM (active)
COC(=O)C1CC2=C(CC(C)(C)CC2=O)N(c2ccccc2)C1=O (stereo not drawn) | -16.6% (inactive) | –
Cc1nnc(SC(C)C(=O)c2c[nH]c3ccccc23)n1C1CC1 (stereo not drawn) | -23.9% (inactive) | –
Cc1sc2ncnc(N3CCC(C(=O)NNC(=O)c4ccc(F)cc4)CC3)c2c1C | – | 16.4 µM (active)
CN(CCC1CCOCC1)C(=O)CC1C(=O)NCCN1Cc1cccc(F)c1 (stereo not drawn) | -6.27% (inactive) | –
Cc1nc2cnc(N3CCN(C)CC3)nc2n(CCC#N)c1=O | 0.2% (inactive) | –
O=C(O)c1ccc2c(=O)n3c(nc2c1)/C(=C/c1ccc(Cl)c([N+](=O)[O-])c1)CC3 | -11% (inactive) | –
CCCNC(=O)c1cc(C2CCCN(C(=O)c3ccc4c(c3)CCO4)C2)on1 (stereo not drawn) | 6.81% (inactive) | –
Cc1cc(Nc2cccc(C(F)(F)F)c2)nc2ccc(NC(=O)c3ccc(=O)[nH]c3)cc12 | – | 4.61 µM (active)
CC(=O)c1cccc(NC(=O)C2CCCN(S(=O)(=O)c3cccc4nonc34)C2)c1 (stereo not drawn) | -27.5% (inactive) | –
CCOC(=O)C1CCN(S(=O)(=O)c2cc(F)ccc2OC)CC1 | -17.4% (inactive) | –

Structure (SMILES) | activity change, negative = growth inhibition | Potency
Cc1cccc(S(=O)(=O)N(C)C[C@H]2OCc3cnnn3CCCC(=O)N([C@@H](C)CO)C[C@H]2C)c1 | -6.15% (inactive) | –
COC(=O)c1ccc(C2CC(=O)Nc3cc(OC)c(OC)cc32)cc1 (stereo not drawn) | -16.9% (inactive) | –
Cc1cc(C)nc(NS(=O)(=O)c2ccc(N3C(=O)C4CCCCC4C3=O)cc2)n1 (stereo not drawn) | 16.2% (inactive) | –
O=C(NC1CC2CCCC(C1)N2C(=O)N1CCCCC1)C1CCCCC1 (stereo not drawn) | -8.22% (inactive) | –
O=C(Cn1cnc2ccccc21)Nc1ccccc1-c1ccccc1 | – | 2.31 µM (active)
O=C(O)C(c1ccccc1)N1C(=O)/C(=C\c2ccc(-c3cccc(Cl)c3)o2)SC1=S (stereo not drawn) | 4.16% (inactive) | –
O=C(COc1cccnc1[N+](=O)[O-])Nc1ccc(Cl)cc1F | -10.4% (inactive) | –
CC[C@]12c3[nH]c4cc(CCC(=O)N(C)C)ccc4c3CCN1C(=O)[C@@H](CC(=O)NCCCN(C)C)C[C@@H]2C(=O)N1CCN(C(=O)c2ccco2)CC1 | -4.3% (inactive) | –
O=C(O)C(CCc1ccccn1)c1ccccc1 (stereo not drawn) | -12.4% (inactive) | –
Cc1cc(F)ccc1NC1(c2ccccc2)C(=O)c2ccccc2C1=O | -0.108% (inactive) | –
COc1ccc(NC2CC(=O)N(C)C2=O)cc1 (stereo not drawn) | -6.54% (inactive) | –
Cc1noc(C)c1C(=O)OC(C)C(=O)Nc1ccc2c(c1)OCO2 (stereo not drawn) | -20.5% (inactive) | –
CCOc1ccc(C(C)=O)cc1COC(=O)CN1C(=O)NC2(CCCC2)C1=O | -25.4% (inactive) | –
O=C(CSc1cccc[n+]1[O-])c1ccc(Cl)cc1 | – | 5.17 µM (active)
Cc1nc(N2CCOCC2)nc2c1CCCC2 | -3.14% (inactive) | –
O=C(CN1C(=O)COc2ccccc21)NCCN1CCc2ccccc2C1 | 4.11% (inactive) | –
O=C(Cc1ccccc1)NCC1OCCc2ccccc21 (stereo not drawn) | -8.35% (inactive) | –
CCCNC(=O)N1CCC(c2ccc3c(c2)OCO3)CC1 | 5.53% (inactive) | –
CC1=CC(C)(C)Nc2ccc(OC(=O)CN3C(=O)C4CCCCC4C3=O)cc21 (stereo not drawn) | – | 2.31 µM (active)
CC(=O)c1c(C)n(-c2ccc(N(C)C)cc2)c2ccc(OCC(N)=O)cc12 | – | 23.1 µM (active)
CCOc1ccc(C(=O)NC2CCN(C(=O)Nc3ccccc3OC)CC2)cc1 | -20.6% (inactive) | –
CN(C)CCCN(C(=O)COc1ccccc1)c1nc2c(Cl)cccc2s1 | 19.3% (inactive) | –
